Broadly, the AC50 is the concentration giving half of the maximal activity seen.

Records with an inconclusive call do not appear. Active and inactive are the calls of the source. How the source made its calls: active means hit-call score of the fitted dose curve at least 0.9, where 1 is the maximum; inconclusive means response in the unintended direction; inactive means score below 0.9.

A short description of assay [1]: ATG_XTT_Cytotoxicity: Cytotoxicity Assessment in the Attagene TRANS-FACTORIAL HepG2 Assay (AID 2283584).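 On AC50: cells exposed to compound for 24 h before reading; active means loss of viability signal versus DMSO baseline.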 In short, it runs like this:
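Viability endpoint from XTT after 24 h chemical exposure of reporter-transfected human HepG2 liver cells; signal loss fitted relative to DMSO negative control.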

Assay [2] addresses Cellular tumor antigen p53 (Homo sapiens) (UniProt P04637). Put plainly: TOX21_p53_BLA_p2_ratio: Tox21 HCT-116 p53 Agonism Beta-lactamase Assay, Ratio, Phase 2 (AID 2283592). The procedure, abridged: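 Read-out is the blue/green (460/530 nm, 405 nm excitation) ratio after 2 h CCF4-AM loading, fitted as gain versus DMSO. Compounds, pinned at 217-fold dilution from DMSO stocks, stayed 16 h on HCT-116 beta-lactamase reporter cells seeded 5 h earlier.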

Assay [3] has the same target. Put plainly: TOX21_p53_BLA_p3_ratio: Tox21 HCT-116 p53 Agonism Beta-lactamase Assay, Ratio, Phase 3 (AID 2283596). The procedure, abridged: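 Cells were seeded at 4000/well, rested 5 h at 37C, then dosed with DMSO compound solutions (217-fold dilution) for 16 h. CCF4-AM substrate was loaded for 2 h at room temperature, and the 460/530 nm emission ratio was fitted for gain of signal versus DMSO.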

Assay [4] is described as follows: TOX21_p53_BLA_p4_viability: Viability Assessment in the Tox21 HCT-116 p53 Agonism Beta-lactamase Assay, Phase 4 (AID 2283597).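 Further: hits lower the luminescence signal meaning cytotoxicity.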 In short, it runs like this:
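Cytotoxicity as reduced cellular ATP (CellTiter-Glo luminescence, 30 min room temperature), measured in the same wells following the CCF4 FRET p53 reading. Human HCT-116 cells received compounds in DMSO (217-fold dilution) for 16 h.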

For assay [5], the target named is Cellular tumor antigen p53 (Homo sapiens) (UniProt P04637). Put plainly: TOX21_p53_BLA_p5_ratio: Tox21 HCT-116 p53 Agonism Beta-lactamase Assay, Ratio, Phase 5 (AID 2283599). The procedure, abridged:
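HCT-116 p53-bla cells (4000/well) plated 5 h, dosed with compound (217-fold DMSO dilution) for 16 h at 37 C; CCF4-AM substrate 2 h at room temperature. Activity is the 460/530 nm emission ratio (405 nm excitation), fitted in gain-of-signal direction versus DMSO.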

A short description of assay [6]: TOX21_p53_BLA_p5_viability: Viability Assessment in the Tox21 HCT-116 p53 Agonism Beta-lactamase Assay, Phase 5 (AID 2283600). In short, it runs like this: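 Viability came from CellTiter-Glo ATP luminescence, read after 30 min at room temperature. Before this, HCT-116 p53-bla cells (4000/well) had 16 hours of compound exposure at 37C, with DMSO stocks diluted 217-fold on transfer.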

Assay [7] concerns the target Cellular tumor antigen p53 (Homo sapiens) (UniProt P04637). Put plainly: TOX21_p53_BLA_p4_ratio: Tox21 HCT-116 p53 Agonism Beta-lactamase Assay, Ratio, Phase 4 (AID 2283601). The procedure, abridged: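 HCT-116 p53 beta-lactamase reporter cells (4000/well) preincubated 5 h, then compound (217-fold dilution of DMSO stock) for 16 h at 37C. CCF4-AM substrate added 2 h at room temperature; 460/530 nm emission ratio fitted upward versus DMSO.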

The nature of assay [8]: TOX21_p53_BLA_p3_viability: Viability Assessment in the Tox21 HCT-116 p53 Agonism Beta-lactamase Assay, Phase 3 (AID 2283593).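 Further: cells exposed to compound for 16 h before reading.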 The procedure, abridged: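 HCT116 cells, 4000/well, dosed 5 h after plating by pin transfer (217-fold dilution from DMSO stock) and incubated 16 h at 37C, 5% CO2. Viability read as ATP luminescence with CellTiter-Glo after 30 min at room temperature.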

Chain of Cellular tumor antigen p53 (Homo sapiens) (P04637 whole entry, looked up): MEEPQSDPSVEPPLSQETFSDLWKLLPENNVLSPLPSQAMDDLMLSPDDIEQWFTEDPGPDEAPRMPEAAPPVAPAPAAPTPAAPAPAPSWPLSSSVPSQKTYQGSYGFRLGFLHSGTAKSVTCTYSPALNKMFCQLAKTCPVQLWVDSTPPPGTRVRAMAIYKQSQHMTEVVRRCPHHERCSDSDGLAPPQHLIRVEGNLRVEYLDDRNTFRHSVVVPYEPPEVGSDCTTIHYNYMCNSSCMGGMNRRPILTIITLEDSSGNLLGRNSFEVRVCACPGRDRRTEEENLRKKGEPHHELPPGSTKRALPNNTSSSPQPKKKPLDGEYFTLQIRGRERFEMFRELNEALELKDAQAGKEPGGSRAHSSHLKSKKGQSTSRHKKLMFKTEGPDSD

On to `O=C(O)C[C@H](O)C[C@H](O)/C=C/c1c(C2CC2)nc2ccccc2c1-c1ccc(F)cc1`, for which the outcome in assay [1], in assay [2], in assay [3], in assay [4], in assay [5] and in assay [6] was inactive. The result in assay [7] was inactive.
In the case of `C=COCCOCCOCCOC=C`, the outcome in assay [1], in assay [2], in assay [3], in assay [5] and in assay [7] was inactive.
For the compound `CCCCCCCCCCCCCCCC(=O)OC[C@H](O)[C@H]1OC(=O)C(O)=C1O`, the compound was classed as inactive in assay [1], in assay [2], in assay [8], in assay [3], in assay [6] and in assay [7].
For `COc1cc(C=O)ccc1OC(=O)C(C)C`, the compound was classed as inactive in assay [1], in assay [2], in assay [3] and in assay [5].
On to `CC1CCC(C(C)CS)CC1S` (stereo not drawn), for which the AC50 in assay [1] is 152 µM (active). In addition, the outcome in assay [2], in assay [8], in assay [3], in assay [4], in assay [5] and in assay [6] was inactive. In addition, the outcome in assay [7] was inactive.
Consider `CC[C@]12CCCN3CCc4c(n(c5ccccc45)[C@@](O)(C(=O)OC)C1)[C@@H]32`, for which the compound was classed as inactive in assay [1], in assay [2], in assay [3], in assay [5] and in assay [6].
As for `C=CC[N+](C)(C)CC=C`, the outcome in assay [1], in assay [2], in assay [8], in assay [3], in assay [4] and in assay [5] was inactive. The outcome in assay [6] and in assay [7] was inactive.
On to `COc1ccc(O)cc1`, for which the compound was classed as inactive in assay [1], in assay [2], in assay [8], in assay [4], in assay [5] and in assay [7].
Regarding `C/C=C(\C)C(=O)OCc1ccccc1`, the call in assay [1], in assay [2], in assay [8], in assay [3], in assay [4] and in assay [6] was inactive. Moreover, the result in assay [7] was inactive.
As to `C=C(C)C(=O)NCCCN(C)C`, the call in assay [1], in assay [2], in assay [8], in assay [3], in assay [5] and in assay [6] was inactive. Further, the result in assay [7] was inactive.
Take `C=C(C)C(=O)OCCOC(=O)CC(C)=O`: the call in assay [1], in assay [2], in assay [3], in assay [5], in assay [6] and in assay [7] was inactive.
In the case of `CCC(=O)/C=C/C1C(C)=CCCC1(C)C` (stereo not drawn), the compound was called inactive in assay [1], in assay [2], in assay [8], in assay [3], in assay [5] and in assay [7].
As to `CCCCN`, the outcome in assay [1], in assay [8], in assay [3], in assay [4] and in assay [5] was inactive.
In the case of `OC[C@H]1O[C@H](O[C@]2(CCl)O[C@H](CCl)[C@@H](O)[C@@H]2O)[C@H](O)[C@@H](O)[C@H]1Cl`, the result in assay [1], in assay [2], in assay [8], in assay [3], in assay [5] and in assay [6] was inactive. For the same compound, the result in assay [7] was inactive.
Consider `O=C1O[C@@H]2[C@@H](O)[C@H](O)O[C@@H]2[C@H]1O`, for which the outcome in assay [1], in assay [2], in assay [3], in assay [4], in assay [5] and in assay [6] was inactive. Besides, the result in assay [7] was inactive.
`O=C(O)c1cn(-c2ccc(F)cc2)c2cc(N3CCNCC3)c(F)cc2c1=O`: the compound was classed as inactive in assay [1], in assay [2], in assay [8], in assay [3], in assay [5] and in assay [7].
As for `CCCCCCCCCCCCSC`, the outcome in assay [1], in assay [2], in assay [8], in assay [4], in assay [5] and in assay [7] was inactive.
`CCCc1ccccc1O`: the call in assay [1], in assay [2], in assay [8], in assay [3], in assay [5] and in assay [6] was inactive.
For the compound `OCCCCCO`, the result in assay [1], in assay [2], in assay [3], in assay [5], in assay [6] and in assay [7] was inactive.
`CCCCCC(=O)OCCc1ccccc1`: the outcome in assay [1], in assay [2], in assay [8], in assay [3], in assay [4] and in assay [6] was inactive.
As to `Cc1ccc2ccccc2n1`, the call in assay [1], in assay [2], in assay [8], in assay [3], in assay [5] and in assay [6] was inactive. For the same compound, in assay [7], the result was inactive.
In the case of `Sc1nc(S)nc(S)n1`, the compound was called inactive in assay [1], in assay [8], in assay [3] and in assay [5].
Consider `O=C1CCCCCCCCCCOCCCCO1`, for which the call in assay [1], in assay [2], in assay [3], in assay [4], in assay [5] and in assay [6] was inactive.
On to `COc1ccc(OC)c(OC)c1`, for which the call in assay [1], in assay [8], in assay [3], in assay [5], in assay [6] and in assay [7] was inactive.
As for `CCCCCCCCCOC(C)=O`, the call in assay [1], in assay [2], in assay [3], in assay [4], in assay [5] and in assay [7] was inactive.
`NNc1nc(-c2ccc(N)cc2)cs1`: the call in assay [1], in assay [2], in assay [3], in assay [4], in assay [5] and in assay [6] was inactive. For the same compound, the result in assay [7] was inactive.
Regarding `CC(C)(N)CO`, the compound was called inactive in assay [1], in assay [2], in assay [8], in assay [3], in assay [4] and in assay [5]. Besides, the compound was classed as inactive in assay [6] and in assay [7].
Take `CC1=CCC2C(C1)C2(C)C` (stereo not drawn): the result in assay [1], in assay [2], in assay [3], in assay [5], in assay [6] and in assay [7] was inactive.
`COC(C(=O)O)c1ccccc1` (stereo not drawn): the compound was called inactive in assay [1], in assay [2] and in assay [4].
With `CC(=O)c1c(C)cc(C(C)(C)C)cc1C`, the result in assay [1], in assay [2], in assay [8], in assay [4], in assay [5] and in assay [6] was inactive. Moreover, the result in assay [7] was inactive.
Turning to `O=Cc1ccc(Cl)c([N+](=O)[O-])c1`, the compound was classed as inactive in assay [1], in assay [2], in assay [3], in assay [4], in assay [5] and in assay [7].
Turning to `c1ccc2[nH]ccc2c1`, the call in assay [1], in assay [2], in assay [8], in assay [3], in assay [4] and in assay [5] was inactive. Further, the compound was called inactive in assay [6] and in assay [7].

For the origin of these results see PubChem BioAssay (EPA / NIEHS).
